Laboratory results reported in PubChem BioAssay.
Active and inactive are the calls of the source.

Legend:
[1] = test system: Plasmodium falciparum Sir2 (PF13_0152, Sir2A); experiment: pfSir2 binders on small-molecule microarrays, primary screen, biochemical, small-molecule microarray, 635 nm fluorescence (AID 1098); settings: small-molecule microarray binding, fluorescence 635 nm; higher = more signal;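 note: score merges spot fluorescence intensity with its signal-to-noise ratio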
[2] = small-molecule microarray binders of probe aDKK1, primary screen, biochemical, biotinylated probe, 635/667 nm fluorescence (AID 1099); settings: higher = more signal;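 note: score merges 667nm spot fluorescence with signal to noise across triplicate slides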
[3] = small-molecule microarray binders of probe aCHRDL2, primary screen, biochemical, biotinylated probe, 635/667 nm fluorescence (AID 1100); settings: higher = more signal
[4] = splicing luciferase reporter signal modulators, primary screen, spliceosome inhibition project, cell-based, HEK293, splice +/- reporter (AID 1101); settings: luminescence, 24 h, higher = more signal, called active from +8 up or from −8 down;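 note: HEK293 cells carrying a splicing-competent luciferase reporter gene; test concentration not given here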
[5] = target: Fibroblast growth factor 10 (Homo sapiens) (UniProt O15520); experiment: FGF10 binders on small-molecule microarrays, primary screen, biochemical, small-molecule microarray, 635 nm fluorescence (AID 1102); settings: FGF10 binding, fluorescence 635 nm, higher = more signal
Sequence of Fibroblast growth factor 10 (Homo sapiens) (O15520 whole entry, looked up): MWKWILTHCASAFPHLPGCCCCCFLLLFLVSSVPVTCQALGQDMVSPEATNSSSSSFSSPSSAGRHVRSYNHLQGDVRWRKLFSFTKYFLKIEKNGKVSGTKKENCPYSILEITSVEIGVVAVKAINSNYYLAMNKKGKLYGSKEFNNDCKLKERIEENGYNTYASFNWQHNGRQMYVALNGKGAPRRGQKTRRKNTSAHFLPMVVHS

[6] = test system: glycogen synthase kinase-3 (GSK3A per assay name; protocol says GSK3B); experiment: GSK3 binders on small-molecule microarrays, primary screen, biochemical, small-molecule microarray, 635 nm fluorescence, GSK3A (AID 1103); settings: small-molecule microarray binding, fluorescence 635 nm; higher = more signal; note: the record names both GSK3A and GSK3B
[7] = target: Epidermal growth factor receptor (Homo sapiens) (UniProt P00533); experiment: EGFR binders on small-molecule microarrays, primary screen, biochemical, small-molecule microarray, 635 nm fluorescence (AID 1104); settings: EGFR binding, higher = more signal;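 note: score merges 667 nm emission intensity with spot signal to noise over triplicate slides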
Sequence of Epidermal growth factor receptor (Homo sapiens) (P00533 whole entry, looked up): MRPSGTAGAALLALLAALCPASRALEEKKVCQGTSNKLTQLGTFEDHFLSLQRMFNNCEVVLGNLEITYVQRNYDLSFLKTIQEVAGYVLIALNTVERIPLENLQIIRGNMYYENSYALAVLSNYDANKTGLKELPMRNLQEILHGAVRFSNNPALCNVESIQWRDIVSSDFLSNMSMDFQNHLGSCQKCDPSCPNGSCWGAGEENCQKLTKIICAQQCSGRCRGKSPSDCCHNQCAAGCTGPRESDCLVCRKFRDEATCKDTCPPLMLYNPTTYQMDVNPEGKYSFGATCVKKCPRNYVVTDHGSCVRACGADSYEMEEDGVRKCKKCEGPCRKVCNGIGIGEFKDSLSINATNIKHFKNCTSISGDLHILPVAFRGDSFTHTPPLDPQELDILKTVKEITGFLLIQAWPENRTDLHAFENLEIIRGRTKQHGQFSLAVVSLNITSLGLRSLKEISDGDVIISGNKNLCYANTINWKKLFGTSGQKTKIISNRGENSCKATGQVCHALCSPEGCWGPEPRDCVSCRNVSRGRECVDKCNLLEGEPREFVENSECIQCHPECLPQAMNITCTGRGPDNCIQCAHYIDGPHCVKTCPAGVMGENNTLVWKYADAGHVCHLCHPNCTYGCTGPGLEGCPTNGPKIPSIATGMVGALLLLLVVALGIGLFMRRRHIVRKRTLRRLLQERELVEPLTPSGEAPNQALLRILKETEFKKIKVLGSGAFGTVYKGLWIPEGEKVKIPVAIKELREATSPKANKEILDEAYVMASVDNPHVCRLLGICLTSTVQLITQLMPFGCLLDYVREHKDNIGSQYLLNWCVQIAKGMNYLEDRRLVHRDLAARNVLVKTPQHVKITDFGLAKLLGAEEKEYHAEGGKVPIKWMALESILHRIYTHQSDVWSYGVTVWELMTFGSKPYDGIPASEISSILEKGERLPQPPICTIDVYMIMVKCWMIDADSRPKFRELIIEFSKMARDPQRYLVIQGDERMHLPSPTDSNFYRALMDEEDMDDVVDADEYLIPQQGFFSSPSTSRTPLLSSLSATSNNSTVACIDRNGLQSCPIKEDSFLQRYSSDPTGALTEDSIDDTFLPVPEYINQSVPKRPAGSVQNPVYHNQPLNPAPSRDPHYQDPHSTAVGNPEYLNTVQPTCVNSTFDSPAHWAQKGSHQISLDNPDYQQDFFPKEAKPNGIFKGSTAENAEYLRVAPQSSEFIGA

[8] = target: Follistatin-related protein 3 (Homo sapiens) (UniProt O95633); experiment: FSTL3 binders on small-molecule microarrays, primary screen, biochemical, small-molecule microarray, 635 nm fluorescence (AID 1105); settings: FSTL3 binding, higher = more signal;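 note: score merges emission near 667 nm and signal to noise per printed spot across three slides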
Sequence of Follistatin-related protein 3 (Homo sapiens) (O95633 whole entry, looked up): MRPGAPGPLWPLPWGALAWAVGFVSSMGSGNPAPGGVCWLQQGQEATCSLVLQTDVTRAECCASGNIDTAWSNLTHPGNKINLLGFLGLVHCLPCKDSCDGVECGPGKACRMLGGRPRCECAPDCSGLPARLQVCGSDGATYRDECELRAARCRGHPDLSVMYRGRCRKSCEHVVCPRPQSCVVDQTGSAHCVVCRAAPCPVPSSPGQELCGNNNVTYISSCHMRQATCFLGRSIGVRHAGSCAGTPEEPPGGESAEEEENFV

[9] = target: Dickkopf-related protein 1 (Homo sapiens) (UniProt O94907); experiment: DKK1 binders on small-molecule microarrays, primary screen, biochemical, small-molecule microarray, 635 nm fluorescence scan (AID 1106); settings: DKK1 binding, higher = more signal;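 note: score merges emission near 667 nm with signal to noise over three replicate slides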
Sequence of Dickkopf-related protein 1 (Homo sapiens) (O94907 whole entry, looked up): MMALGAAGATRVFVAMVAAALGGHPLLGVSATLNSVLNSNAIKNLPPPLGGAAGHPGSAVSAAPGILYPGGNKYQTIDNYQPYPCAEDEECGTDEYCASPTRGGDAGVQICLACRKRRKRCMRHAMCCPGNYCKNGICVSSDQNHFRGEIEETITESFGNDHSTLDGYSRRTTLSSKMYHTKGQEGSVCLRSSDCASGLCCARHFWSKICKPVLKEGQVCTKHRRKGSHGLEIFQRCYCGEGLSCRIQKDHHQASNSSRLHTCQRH

[10] = test system: Inhibin beta A chain (activin A); experiment: INHBA (activin A) binders on microarrays, primary screen, biochemical, small-molecule microarray, 635 nm fluorescence scan (AID 1107); settings: small-molecule microarray binding, higher = more signal;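 note: mouse activin A protein probed at 4.33 µg/mL on printed slides; score merges bound-protein fluorescence near 667 nm with spot signal-to-noise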
[11] = test system: Human papillomavirus type 1a protein E7 (residues 44-93); experiment: HPV1a E7 fragment binders on microarrays, primary screen, biochemical, small-molecule microarray, residues 44-93, 635 nm fluorescence (AID 1108); settings: small-molecule microarray binding, fluorescence 635 nm; higher = more signal;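 note: E7 fragment applied at 1 µg/mL in TBST for 1 h at 4 C; score combines spot fluorescence with its signal to noise ratio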
[12] = modulators of HCV replicon luciferase signal, primary screen, HCV replication inhibitor project, Huh7 cells, luciferase reporter (AID 1109); settings: 48 h, higher = more signal;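 note: huh7 hepatoma cells harbouring a luciferase neomycin HCV replicon reporter; luciferase luminescence as measure of HCV replicon replication; test concentration not given here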
[13] = target: Left-right determination factor 2 (Homo sapiens) (UniProt O00292); experiment: LEFTY2 binders on small-molecule microarrays, primary screen, biochemical, small-molecule microarray, 635 nm fluorescence scan (AID 1110); settings: LEFTY2 binding, higher = more signal
Sequence of Left-right determination factor 2 (Homo sapiens) (O00292 whole entry, looked up): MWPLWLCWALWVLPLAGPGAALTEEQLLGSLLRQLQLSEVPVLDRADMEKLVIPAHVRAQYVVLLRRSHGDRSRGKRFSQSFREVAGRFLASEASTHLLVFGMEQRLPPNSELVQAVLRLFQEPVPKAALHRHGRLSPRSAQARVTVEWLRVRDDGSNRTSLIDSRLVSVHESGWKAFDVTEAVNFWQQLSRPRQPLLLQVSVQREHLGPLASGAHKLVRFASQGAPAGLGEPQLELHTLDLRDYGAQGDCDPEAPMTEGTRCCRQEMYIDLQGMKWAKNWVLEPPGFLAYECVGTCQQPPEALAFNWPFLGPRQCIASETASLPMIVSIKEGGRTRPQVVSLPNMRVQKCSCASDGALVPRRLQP

[14] = target: Calmodulin-1 (Homo sapiens) (UniProt P0DP23); experiment: CALM1 binders on microarrays, EGTA buffer, profiling panel, biochemical, small-molecule microarray, Cy5-labelled CALM1 (AID 1111); settings: Cy5-CALM1 binding fluorescence, higher = more signal;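 note: labelled calmodulin applied in Tris saline Tween buffer holding calcium plus EGTA and DTT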
[15] = target: Calmodulin-1 (Homo sapiens) (UniProt P0DP23); experiment: calcium-bound CALM1 binders on microarrays, profiling panel, artefact control for SMM control-protein annotation, biochemical, small-molecule microarray, Cy5-labelled CALM1, plus calcium (AID 1112); settings: Cy5-CALM1 binding fluorescence, higher = more signal;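 note: score merges spot fluorescence with signal to noise from triplicate slides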
[16] = small-molecule microarray binders of probe aWnt5a, primary screen, biochemical, biotinylated probe, 635/667 nm fluorescence (AID 1113); settings: higher = more signal;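 note: score merges 667 nm fluorescence intensity with signal-to-noise per printed feature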
[17] = small-molecule microarray binders of probe aShh, primary screen, biochemical, biotinylated probe, 635/667 nm fluorescence (AID 1114); settings: higher = more signal;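 note: probe is biotin-labelled aShh protein from a stem cell growth factor screen; measures binding of labelled protein to compounds printed on the slide; score merges feature fluorescence at 667 nm with signal-to-noise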
[18] = small-molecule microarray binders of probe aNog, primary screen, biochemical, biotinylated probe, 635/667 nm fluorescence (AID 1115); settings: higher = more signal;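 note: probe is biotinylated aNog protein used at 0.15 µg/mL for 1 h at 4 C; z-score combines 667 nm fluorescence of each spot with its signal to noise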
[19] = target: Torsin-1A-interacting protein 1 (Homo sapiens) (UniProt Q5JTV8); experiment: LAP1 binders from COS7 cell lysate, primary screen, small-molecule microarray, 635/667 nm fluorescence (AID 1116); settings: COS7-hLAP1 lysate binding, 635 nm fluorescence, higher = more signal
Sequence of Torsin-1A-interacting protein 1 (Homo sapiens) (Q5JTV8 whole entry, looked up): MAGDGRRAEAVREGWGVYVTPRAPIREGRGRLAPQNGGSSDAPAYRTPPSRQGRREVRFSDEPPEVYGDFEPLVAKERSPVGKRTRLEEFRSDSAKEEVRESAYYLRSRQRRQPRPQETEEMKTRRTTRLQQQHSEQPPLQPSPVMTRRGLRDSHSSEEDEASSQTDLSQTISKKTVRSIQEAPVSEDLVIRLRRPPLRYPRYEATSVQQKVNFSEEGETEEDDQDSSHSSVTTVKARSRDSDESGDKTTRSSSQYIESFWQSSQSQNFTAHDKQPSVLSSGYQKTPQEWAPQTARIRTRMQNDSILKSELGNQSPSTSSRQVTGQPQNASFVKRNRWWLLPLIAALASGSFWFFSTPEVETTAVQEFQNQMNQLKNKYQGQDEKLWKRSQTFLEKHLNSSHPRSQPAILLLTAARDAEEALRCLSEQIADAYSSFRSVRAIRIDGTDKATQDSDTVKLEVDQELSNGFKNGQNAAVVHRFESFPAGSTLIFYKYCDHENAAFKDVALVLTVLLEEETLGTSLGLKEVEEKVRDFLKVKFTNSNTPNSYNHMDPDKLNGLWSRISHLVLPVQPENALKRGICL

[20] = target: Alpha-bungarotoxin (Bungarus multicinctus) (UniProt P60615); experiment: alpha-bungarotoxin binders on microarray, profiling panel, artefact control for SMM control protein annotation, biochemical, small-molecule microarray, Alexa647 label, 635/667 nm fluorescence (AID 1117); settings: alpha-BTX-A647 binding fluorescence, higher = more signal
Sequence of Alpha-bungarotoxin (Bungarus multicinctus) (P60615 whole entry, looked up): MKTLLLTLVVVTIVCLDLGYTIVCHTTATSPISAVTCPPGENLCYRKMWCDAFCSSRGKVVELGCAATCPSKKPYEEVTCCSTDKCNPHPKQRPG

SMILES	composite z-score [1]	composite z-score [2]	composite z-score [3]	z-score [4]	composite z-score [5]	composite z-score [6]	composite z-score [7]	composite z-score [8]	composite z-score [9]	composite z-score [10]	composite z-score [11]	z-score [12]	composite z-score [13]	composite z-score [14]	composite z-score [15]	composite z-score [16]	composite z-score [17]	composite z-score [18]	composite z-score [19]	composite z-score [20]
O=C1NC(=O)C2C1C=CC(C(O)C=Cc1ccc([N+](=O)[O-])cc1)N2Nc1ccc(Cl)cc1Cl (stereo not given)	0.373	1.19	1.17	-0.509 (inactive)	0.641	0.364	0.41	1.02	0.0567	1.11	0.0788	0.498	0.0391	2.14	0.713	-0.031	0.317	0.0884	1.52	1.49
[N-]=[N+]=NCc1ccccc1[C@H]1OC(c2ccc(OCCCO)cc2)=N[C@@]1(Cc1ccccc1)C(=O)N1CCCCC1	1.14	0.344	0.574	-1.05 (inactive)	1.34	1.3	0.0201	0.79	0.428	0.522	1.37	-2.55	0.198	1.23	0.0298	0.195	-0.0243	-0.768	0.249	1.43
COc1cc2c(cc1OC)CN(C(=O)[C@H]1[C@@H]3C(=O)O[C@@H](c4ccccc4)[C@@H](c4ccccc4)N3[C@@H](c3ccccc3OCCO)[C@]13C(=O)Nc1ccc(C#CCCO)cc13)CC2	1.37	-0.112	-0.294	-0.826 (inactive)	0.786	1.28	0.47	0.964	0.518	0.931	1.37	-1.79	0.61	0.234	-0.114	0.0136	-0.138	0.194	0.532	0.862
CN1C(=O)C2C=CC(C(O)c3ccc(F)cc3)N(N(c3ccccc3)c3ccccc3)C2C1=O (stereo not given)	1.46	0.303	1.03	1.9 (inactive)	0.103	0.0581	-0.329	0.549	-0.742	0.984	1.11	-0.0952	-0.698	0.49	-0.235	-0.0236	-0.152	-0.55	0.154	0.633
COCCCNC(=O)[C@@]1(CCS(=O)(=O)c2ccccc2)N=C(c2ccc(OCCCO)cc2)O[C@H]1c1ccccc1N=[N+]=[N-]	1.41	0.879	0.942	-0.0182 (inactive)	1.49	0.79	-0.0333	1.25	0.267	0.796	1.48	-1.6	0.169	1.55	0.001	0.127	0.204	1.36	2.24	1.67
O=C1C[C@@](C(=O)NCc2ccccc2)(c2ccc([N+](=O)[O-])cc2)[C@@H](c2ccc(CO)cc2)N1CC12CC3CC(CC(C3)C1)C2	1.62	-0.387	-0.371	-0.859 (inactive)	1.06	1.13	0.385	0.837	0.0703	0.0162	1.37	-2.95	0.31	0.35	0.159	-0.101	-0.512	-0.374	0.538	0.766
COCC(=C=CC[C@@H](O)c1ccc(OCCO)cc1)C[C@@H](O)c1ccccn1	0.0525	-0.201	-0.288	0.0733 (inactive)	0.377	0.0621	0.0724	0.439	0.0579	1.18	0.518	-1.24	0.33	-0.336	-0.125	0.0173	0.227	-0.0184	0.407	0.338
COc1ccc(CCNC(=O)[C@@]2(C)c3ccccc3C(=O)N(c3ccc(C)cn3)[C@H]2c2ccc(CO)cc2)cc1	-0.697	-0.0508	0.156	0.981 (inactive)	-1.2	-0.831	-1.03	-1.06	-0.905	0.453	-0.992	-0.583	-0.839	-0.4	-0.141	-0.096	1.9	-0.118	0.56	-0.438
[N-]=[N+]=Nc1ccccc1C[C@@]1(C(=O)N2CCCCC2)N=C(c2ccc(OCCCO)cc2)O[C@@H]1c1ccccc1	1.18	0.901	1.07	-0.969 (inactive)	0.465	1.29	-0.209	0.112	-0.174	0.803	-0.108	-1.2	0.0334	1.83	0.914	-0.0459	-0.0904	1.79	1.52	1.07
CCCC=C(CCC)[C@@H](NS(=O)(=O)c1ccc(Cl)cc1)c1ccc(C(=O)OC)cc1	0.456	0.113	-0.461	0.184 (inactive)	0.401	0.836	0.228	-0.445	0.291	0.28	1.31	0.677	-0.0953	-0.246	-0.526	-0.183	-0.0386	-0.201	0.892	1.29
COc1cc(CO)cc(I)c1O[C@H]1C=C(C(=O)NCCO)C[C@@H](NC[C@@H]2CCCO2)[C@@H]1O	0.922	-0.349	-0.204	-0.466 (inactive)	0.671	0.0227	-0.0367	0.334	0.17	-0.0437	1.33	-0.695	0.187	-0.0113	-0.732	-0.096	-0.304	-0.267	1.13	0.693
